Most compounds without a hit are left out; they make up all but 4% or so of the library.
tim23-1 inh: growth inhibitors of tim23-1 mutant yeast, primary screen, luminescence, uHTS; S. cerevisiae tim23-1 growth, BacTiter-Glo luminescence, 24 h; inhibition, % at 20 µM; 330,000 tested, 1.3% active; AID 463212, 2010;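 active = growth inhibition of the mutant yeast at or above 50%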;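 note: temperature-sensitive mutant grown at 25 °C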
NLRP3 yeast inh: NALP3 inflammasome inhibitors in reconstituted yeast, primary screen, luminescence, uHTS; Yeast reconstituted NLRP3/ASC/caspase-1, beta-gal luminescence, 24 h; inhibition, % at 10 µM; 330,000 tested, 0.39% active; AID 2825, 2010;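 active = inhibition of 50% or more; inactive = inhibition below 50%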
TIM10 inh: growth inhibitors of isogenic TIM10 control yeast, primary screen, counter-screen for tim10-1 yeast inhibitor project, luminescence, uHTS; 330,000 tested, 1.4% active; inhibition, % at 10 µM; AID 463195, 2010; S. cerevisiae TIM10 strain growth, BacTiter-Glo luminescence, 24 h;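 active = inhibition of 40% or more at the single tested concentration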;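 note: wild-type TIM10 isogenic control strain grown at permissive 25 °C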
tim10-1 inh: growth inhibitors of tim10-1 mutant yeast, primary screen, luminescence, uHTS; S. cerevisiae tim10-1 ts strain growth, BacTiter-Glo, 24 h; inhibition, % at 20 µM; 330,000 tested, 2.2% active; AID 463190, 2010;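 active = inhibition of at least 40%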;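 note: mutant grown at 25 °C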
NALP1 inh: NALP1 inflammasome inhibitors in reconstituted yeast, colorimetric, S. cerevisiae, triplicate retest; 280,000 tested, 0.61% active; S. cerevisiae NALP1/ASC/caspase-1 growth, X-gal OD620, 72 h; inhibition, % at 10 µM; in the data active = inhibition mostly above about 24%, no sharp cut-off; inactive = mostly below about 32%
tim10-1 confirm: growth inhibitors of tim10-1 mutant yeast, confirmation, single concentration, luminescence, S. cerevisiae | shares compounds with tim10-1 inh | S. cerevisiae tim10-1 ts strain growth, BacTiter-Glo, 24 h | inhibition, % at 20 µM | 7,400 tested, 56% active | AID 463213, 2010;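 active = inhibition of yeast growth at or above a set limit in either of two repeat tests at 20 µM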;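 note: tim10-1 mutant grown at permissive 25 °C to find synthetic lethal compounds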
Numbers stand for hits; – = inactive; · = not tested or not shown.

SMILES	tim23-1 inh	NLRP3 yeast inh	TIM10 inh	tim10-1 inh	NALP1 inh	tim10-1 confirm
Cc1ccc(C2=CC(=O)C[C@H](c3ccc(Cl)cc3)C2)cc1	–	–	–	–	·	·
Cc1cc2[nH]c(=O)c(=O)[nH]c2cc1S(=O)(=O)Nc1cccc(C)c1C	–	–	–	–	–	·
CCOC(=O)C1=C(C)N=c2s/c(=C\c3ccc(OCC(=O)O)cc3)c(=O)n2C1c1ccc(Cl)cc1 (stereo not given)	–	–	–	–	–	·
CCOCCn1c(=O)c2c(nc3n2CCCN3CCc2ccccc2)n(C)c1=O	–	–	–	–	–	·
O=C(COC(=O)c1ccc(S(=O)(=O)C(F)F)cc1)Nc1ccccc1C(=O)NC1CC1	–	–	–	–	·	·
CCc1ccc(-c2ccc3nnc(SC)n3n2)cc1	–	–	–	55.6	–	–
O=C1CC(NCCC2=CCCCC2)C(=O)N1c1cccc(Cl)c1Cl (stereo not given)	–	–	–	–	–	·
O=C(N=Nc1ccc(NOC(=O)c2ccccc2Br)cc1)c1ccccc1O	–	–	–	50	–	37
Cc1cccc(CCNC(=O)c2oc3c(C)c(C)ccc3c2C)n1	–	–	–	–	–	·
Cn1c(NCc2c(O)ccc3ccccc23)nc2ccccc21	–	–	–	45	–	33
CC(=N)C1=C(O)CC(c2ccccc2)CC1=O (stereo not given)	–	–	–	–	–	·
O=C(NC1CCCC1)C(c1ccc(F)cc1)N(Cc1ccc(F)cc1)C(=O)CCl (stereo not given)	–	–	–	57	–	33
O=C1N2CCCc3cccc(c32)C12Nc1ccccc1S2 (stereo not given)	·	·	·	·	–	·
O=C(COC(=O)CCS(=O)(=O)c1ccccc1)Nc1cc(S(=O)(=O)N2CCCCC2)ccc1Cl	–	–	–	40.4	·	42.2
O=C1CC(N2CCCCCC2)C(=O)N1c1ccc(F)cc1 (stereo not given)	–	–	–	54	37	45
Cc1cccc(N(CC(=O)N/N=C/c2ccc(C(=O)O)cc2)S(=O)(=O)c2ccccc2)c1C	–	–	–	–	·	·
COc1ccc(Oc2cn[nH]c2-c2ccc(O)cc2O)cc1	–	–	–	–	–	·
COc1ccccc1/C=C/C(=O)OCC(=O)Nc1c(C)nn(-c2ccccc2)c1C	–	–	–	45	·	–
CC(C)C1NC2(C(=O)c3ccccc3C2=O)C2C(=O)N(c3ccc(F)cc3)C(=O)C12 (stereo not given)	–	–	–	40.2	–	30.3
CC(C)n1ncc2c(C(=O)Nc3cccc(C#N)c3)cc(C3CC3)nc21	–	–	–	–	·	·
CCOC(=O)C(=CNc1ccc(Cl)cn1)C(=O)OCC	–	–	–	–	–	·
CCNC(=S)N/N=C(\C)c1cccc([N+](=O)[O-])c1	–	–	–	44	–	–
COc1ccc(Nc2ncnc3scc(-c4ccc(OC)cc4)c23)cc1	–	–	–	49	–	36
CCCCN(C(=O)CSc1cc(C)c2ccccc2n1)c1c(N)n(Cc2ccccc2)c(=O)[nH]c1=O	–	–	–	–	–	·
CC(NC(=S)Nc1ccc(F)cc1)c1ccccc1 (stereo not given)	–	–	–	–	–	·
SMILES	tim23-1 inh	NLRP3 yeast inh	TIM10 inh	tim10-1 inh	NALP1 inh	tim10-1 confirm
Cc1ccccc1OCc1n[nH]c(=S)n1Cc1ccccc1	–	–	–	47.3	–	–
CCCCCCCSc1nsc(N)n1	–	–	–	45	–	–
Cc1cnn(-c2cc(Oc3ccccc3)ncn2)c1	–	–	–	49	–	–
Cc1nc([N+](=O)[O-])c(Br)n1CC(=O)c1ccc(Cl)cc1	–	–	–	43	–	38
COc1ccc(Cl)cc1NC(=S)NC(=O)c1ccco1	–	–	–	–	·	·
CC(C)NC(=O)C(c1ccc(F)cc1)N(C(=O)CCC(=O)Nc1ccccn1)C1CCCC1 (stereo not given)	–	–	–	–	–	·
CC(=O)OCCc1c2ccccc2c(CCCN(C)C)c2ccccc12	–	–	–	40	·	–
Cc1ccc(NC(=O)COC(=O)c2cccc(C)c2[N+](=O)[O-])cc1S(=O)(=O)N1CCCCC1	–	–	–	–	·	·
Nc1cc(C(=O)OCC(=O)N2CCC(Cc3ccccc3)CC2)ccc1Cl	–	–	–	–	·	·
CCOc1cc(/C=C2\C(=O)N(c3ccc(C(N)=O)cc3)N=C2C)ccc1OC(=O)c1cccs1	–	–	–	–	–	·
O=C(Nc1ncc2c(n1)-c1ccccc1CC2)c1ccccc1	–	–	–	47	–	–
COc1ccc(Br)cc1[C@H]1[C@@H]2C=CCC[C@@]2(C)C(=O)N1Cc1ccccc1	–	–	–	43.9	–	37.5
COc1cc(C(=O)NCC(=O)NC(C)CCc2ccccc2)cc(OC)c1OC (stereo not given)	–	–	–	–	–	·
Cc1ccc(-c2cc(C(=O)Nc3cccnc3)c3ccccc3n2)s1	–	–	–	42	–	–
CC(C)(C)Nc1nc(SCC(=O)Nc2ccccc2)nc(N2CCOCC2)n1	–	–	–	46.2	–	–
C=C[C@@](C)(O)CC[C@@H]1[C@@]2(C)CCCC(C)(C)[C@@H]2CC[C@@]1(C)O	–	–	–	41.9	–	–
CCOCc1c(C(=O)N2CCN(CC(=O)Nc3ccc(F)cc3)CC2)oc2ccccc12	–	–	–	–	·	·
O=C1c2cccnc2C(Nc2ccc(Br)cc2)N1Cc1cccs1 (stereo not given)	–	–	–	41.1	–	–
O=C(NC1CCN(CCc2c[nH]c3ccccc23)CC1)c1ccccc1	–	–	–	43.2	–	–
[O-][n+]1c(/C=C/c2ccccc2)ccc2ccccc21	–	–	–	49	–	–
CCC1(O)CC(c2ccccc2)=NN1C(=O)c1ccccc1F (stereo not given)	–	–	–	–	·	·
Cc1cc(OC(=O)c2cc(F)c(F)cc2Cl)nc(C)n1	–	–	–	–	–	·
Cc1cccn2c(=O)c3cc(S(=O)(=O)c4ccccc4)c(=N)n(CC4CCCO4)c3nc12 (stereo not given)	–	–	–	–	–	·
Cc1c(C(=O)/C=C/c2cccs2)oc2ccc(F)cc12	–	–	–	45.1	–	38.0
O=C(CCc1nnc2ccc(N3CCC4(CC3)OCCO4)nn12)NCc1ccc(F)cc1	–	–	–	–	–	·
CC1(C)OC(=O)C(=CNc2ccc(F)cc2)C(=O)O1	–	–	–	–	–	·
CC1Cc2ccccc2N1C(=O)COC(=O)c1c2c(nc3ccccc13)CCCCC2 (stereo not given)	–	–	–	41	·	36

Bioassay records as filed in PubChem BioAssay.
